Consider 22 molecules from PubChem BioAssay (EPA / NIEHS).

Active and inactive are the calls of the source. Rule for the calls: active = hit-call score of the fitted dose curve at least 0.9, where 1 is the maximum; inactive = score below 0.9.

One may read the AC50 as the concentration at which the activity in the assay is half-maximal.

Read-out in experiment [1]: Thrombomodulin, THBD (gene 7056)
Put plainly: BSK_CASM3C_Thrombomodulin: BioMAP Diversity Plus: CASM3C Assay for Thrombomodulin Biomarker Activity (AID 2283051).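 Note: thrombomodulin protein level measured by ELISA 24 h after dosing.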 The settings on record: primary human coronary artery smooth muscle cells; actives raise or lower the signal.

Read-out in experiment [2]: Tissue Factor, F3 (gene 2152)
Put plainly: BSK_CASM3C_TissueFactor: BioMAP Diversity Plus: CASM3C Assay for Tissue Factor Biomarker Activity (AID 2283052).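 Note: cell surface tissue factor protein level read by ELISA.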 The following applies: primary human coronary artery smooth muscle cells; actives raise or lower the signal.

Read-out in experiment [3]: Interferon-gamma inducible Protein 10 (IP10), CXCL10 (gene 3627)
Put plainly: BSK_hDFCGF_IP10: BioMAP Diversity Plus: hDFCGF Assay for Interferon-gamma inducible Protein 10 (IP10) Biomarker Activity (AID 2283053). The following applies: primary human foreskin fibroblasts; actives raise or lower the signal. Summed up:
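Chemical-treated human skin fibroblasts (primary) were sampled at 24 h for IP-10 by ELISA. Both increases and decreases relative to DMSO were scored.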

Read-out in experiment [4]: Urokinase-type plasminogen activator receptor (uPAR), PLAUR (gene 5329)
Put plainly: BSK_CASM3C_uPAR: BioMAP Diversity Plus: CASM3C Assay for Urokinase-type plasminogen activator receptor (uPAR) Biomarker Activity (AID 2283054).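 Note: cell-surface uPAR protein level quantified by ELISA.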 The following applies: primary human coronary artery smooth muscle cells; actives raise or lower the signal.

Read-out in experiment [5]: Vascular cell adhesion molecule 1 (VCAM1), VCAM1 (gene 7412)
Put plainly: BSK_CASM3C_VCAM1: BioMAP Diversity Plus: CASM3C Assay for Vascular cell adhesion molecule 1 (VCAM1) Biomarker Activity (AID 2283055).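 Note: VCAM-1 protein level quantified by ELISA on the cells.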 The settings on record: primary human coronary artery smooth muscle cells; actives raise or lower the signal.

Read-out in experiment [6]: Collagen III, COL3A1 (gene 1281)
Put plainly: BSK_hDFCGF_CollagenIII: BioMAP Diversity Plus: hDFCGF Assay for Collagen III Biomarker Activity (AID 2283056). The settings on record: primary human foreskin fibroblasts; actives raise or lower the signal. The gist of the method:
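Cells: human foreskin fibroblasts, primary. Dosing followed by 24 h incubation, then ELISA for collagen III. Both increases and decreases scored relative to DMSO.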

Read-out in experiment [7]: Interleukin-8 (IL8), CXCL8 (gene 3576)
Put plainly: BSK_hDFCGF_IL8: BioMAP Diversity Plus: hDFCGF Assay for Interleukin-8 (IL8) Biomarker Activity (AID 2283058). The following applies: primary human foreskin fibroblasts; actives raise or lower the signal. The gist of the method:
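IL-8 levels from compound-treated primary human fibroblasts were read by ELISA at 24 h, with DMSO serving as baseline for bidirectional fitting.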

Experiment [8] in a line: BSK_hDFCGF_Proliferation: Cell Proliferation Assessment in the BioMAP Diversity Plus: hDFCGF Assay (AID 2283059).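 Note: curves fitted for both rise and fall of signal versus DMSO baseline.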 The settings on record: primary human foreskin fibroblasts. The gist of the method: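 Steps: dose primary human dermal fibroblasts (foreskin); […] fix in 10% TCA; stain with 0.1% SRB; read 560 nm; fit gain or loss of signal against DMSO.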
Read-out in experiment [9]: Macrophage colony-stimulating factor (MCSF), CSF1 (gene 1435)
Put plainly: BSK_hDFCGF_MCSF: BioMAP Diversity Plus: hDFCGF Assay for Macrophage colony-stimulating factor (MCSF) Biomarker Activity (AID 2283060). The following applies: primary human foreskin fibroblasts; actives raise or lower the signal. The gist of the method:
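M-CSF levels, determined by ELISA, are taken at 24 h after dosing human skin fibroblasts. Responses in either direction are fitted with DMSO serving as the baseline.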

Read-out in experiment [10]: Epidermal growth factor receptor (EGFR), EGFR (gene 1956)
Put plainly: BSK_hDFCGF_EGFR: BioMAP Diversity Plus: hDFCGF Assay for Epidermal growth factor receptor (EGFR) Biomarker Activity (AID 2283057). The settings on record: primary human foreskin fibroblasts; actives raise or lower the signal. The gist of the method: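 Cell-based multiplexed assay in primary human foreskin fibroblasts. EGFR is read by ELISA 24 h after treatment and compared with DMSO controls.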

On to `CC(C)c1ccc(C(=O)N=C(N)N)cc1S(C)(=O)=O`, for which the outcome in [1], in [2], in [3], in [4], in experiment [5] and in experiment [6] was inactive. In addition, the outcome in experiment [7], in experiment [8] and in [9] was inactive.

For the molecule `CCCCCC(=O)O`, the outcome in experiment [1], in experiment [2], in experiment [3], in experiment [4], in experiment [5] and in [6] was inactive. In addition, the result in [7], in experiment [8] and in experiment [9] was inactive.

As for `Cc1c(C(=O)O)c(O)cc2c1C(=O)c1c(O)c([C@@H]3O[C@H](CO)[C@@H](O)[C@H](O)[C@H]3O)c(O)c(O)c1C2=O`, the result in experiment [1], in experiment [2], in experiment [3], in [4], in experiment [5] and in experiment [6] was inactive. Besides, the outcome in [7] and in experiment [9] was inactive. The AC50 in [8] was 3.88 µM (active).

On to `Cc1cccc([N+](=O)[O-])c1C`, for which the result in experiment [1], in experiment [2], in experiment [3], in [4], in [5] and in experiment [6] was inactive. Also, the result in experiment [7], in [8] and in experiment [9] was inactive.

`FC(F)(F)C(F)(F)C(F)(F)C(F)(F)C(F)(F)C(F)(F)CCI`: the result in experiment [1], in experiment [2], in experiment [3], in experiment [4], in [5] and in experiment [6] was inactive. The outcome in [7], in [8] and in [9] was inactive.

In the case of `CC(=O)C(C)=CC1C(C)=CCCC1(C)C` (stereo not given), the outcome in experiment [1], in experiment [2], in experiment [3], in experiment [4], in experiment [5] and in experiment [6] was inactive. The outcome in [7], in experiment [8] and in experiment [9] was inactive.

As to `CC(=O)Oc1ccccc1C(=O)O`, the result in [1], in experiment [2], in [3], in experiment [4], in experiment [5] and in experiment [6] was inactive. Further, the outcome in experiment [7], in experiment [8] and in [9] was inactive.

Turning to `NCC1(Cc2noc(=O)[nH]2)CCCCC1`, the result in experiment [1], in experiment [2], in experiment [3], in [4], in [5] and in experiment [6] was inactive. Also, the result in experiment [10], in [7], in experiment [8] and in [9] was inactive.

In the case of `CCOC(=O)C(C)(C)Oc1ccc(Cl)cc1`, the result in experiment [1], in experiment [2], in experiment [3], in experiment [4], in experiment [5] and in [6] was inactive. Also, the result in experiment [10], in experiment [7], in experiment [8] and in [9] was inactive.

In the case of `Nc1ccc(S(=O)(=O)c2ccc(N)cc2)cc1`, the outcome in experiment [1], in [2], in experiment [3], in experiment [4], in experiment [5] and in [6] was inactive. Further, the result in experiment [7], in experiment [8] and in experiment [9] was inactive.

As for `CCCCCCOCCO`, the outcome in experiment [1], in [2], in [3], in experiment [4], in experiment [5] and in experiment [6] was inactive. In addition, the result in [10], in [7], in experiment [8] and in [9] was inactive.

For the molecule `CC1=C(/C=C/C(C)=C/C=C/C(C)=C/CO)C(C)(C)CCC1`, the concentration at half-maximal activity (AC50) in [1] is 12.2 µM (active); in experiment [3], 27.4 µM (active); in [10], 27.8 µM (active); in experiment [8], 12.4 µM (active); in experiment [9] it was 24.2 µM (active). Further, the outcome in [2], in experiment [4], in experiment [5], in experiment [6] and in experiment [7] was inactive.

As to `CC(C)(C)c1cc(O)c(C(C)(C)C)cc1O`, the AC50 in experiment [1] is 4.92 µM (active); in experiment [3], 20 µM (active); in experiment [6], 9.11 µM (active); in [8] it was 29.1 µM (active); in experiment [9] it was 17.6 µM (active). The result in experiment [2], in [4], in [5], in experiment [10] and in [7] was inactive.

As to `c1cc(-c2ccncc2)ccn1`, the outcome in [1], in experiment [2], in experiment [3], in [4], in [5] and in [6] was inactive. The outcome in experiment [10], in [7], in experiment [8] and in experiment [9] was inactive.

`Nc1nc(N)c2nc(CNc3ccc(C(=O)N[C@@H](CCC(=O)O)C(=O)O)cc3)cnc2n1`: the outcome in [1], in experiment [2], in [3], in [4], in experiment [5] and in [6] was inactive. For the same molecule, the result in experiment [7], in experiment [8] and in experiment [9] was inactive.

Regarding `Cc1ccc(N(C)C)cc1`, the outcome in [1], in [2], in experiment [3], in experiment [4], in [5] and in [6] was inactive. For the same molecule, the outcome in experiment [10], in [7], in experiment [8] and in experiment [9] was inactive.

`CCCCC(CC)COC(=O)CC(C(=O)OCC(CC)CCCC)S(=O)(=O)O` (stereo not given): the outcome in experiment [1], in experiment [2], in experiment [4] and in experiment [5] was inactive. The AC50 in experiment [3] is 7.42 µM (active); in [6], 8.52 µM (active); in experiment [7] it was 12.9 µM (active); in experiment [8] it was 10 µM (active); in [9], 9.34 µM (active).

Consider `C=CCOC(=O)c1ccccc1C(=O)OCC=C`, for which the result in [1], in experiment [2], in experiment [3], in [4], in experiment [5] and in [6] was inactive. In addition, the outcome in experiment [7], in [8] and in experiment [9] was inactive.

For the molecule `CN[C@H]1CC[C@@H](c2ccc(Cl)c(Cl)c2)c2ccc(S(N)(=O)=O)cc21`, the result in experiment [1] was inactive. The AC50 in experiment [2] was 9.57 µM (active); in [3] it was 26 µM (active); in experiment [4], 27.3 µM (active); in experiment [5], 31.4 µM (active); in experiment [6], 20 µM (active); in experiment [7], 34.1 µM (active). Besides, the AC50 was 10.3 µM (active) in experiment [8] and 20 µM (active) in experiment [9].

Take `Cc1cc(NC(=O)C(=O)O)cc(C)c1Oc1ccc(O)c2c1CCC2`: the outcome in [1], in experiment [2], in experiment [3], in experiment [4], in experiment [5] and in experiment [6] was inactive. For the same molecule, the outcome in [7], in experiment [8] and in experiment [9] was inactive.

For `CCCCCCC(=O)OCC`, the result in [1], in experiment [2], in experiment [3], in experiment [4], in experiment [5] and in [6] was inactive. Besides, the result in experiment [7], in experiment [8] and in [9] was inactive.

On to `CCOc1ccc2c(c1)C(C)=CC(C)(C)N2`, for which the result in experiment [1], in [2], in experiment [4], in experiment [5] and in [7] was inactive. Also, the AC50 in experiment [3] was 20 µM (active); in experiment [6], 15.1 µM (active); in experiment [8], 24.3 µM (active); in experiment [9], 6.14 µM (active).
